High-throughput results deposited in PubChem BioAssay by The Scripps Research Institute Molecular Screening Center.
M1 antag = antagonists of human M1 muscarinic receptor; actives 1.3% (n = 360,000); CHO-K1 hM1, Fluo-8 calcium fluorescence, ACh EC80 antagonist; AID 588852; P11229; inhibition, % at 3 µM;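 active = percent inhibition above its own plate's cutoff, namely the mean of that plate's compound wells plus 3 SD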;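 note: peak over basal fluorescence ratio during 140 s after agonist addition; 0% = ACh EC80 plus DMSO and 100% = DMSO alone without agonist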
Target sequence (P11229 whole entry, looked up): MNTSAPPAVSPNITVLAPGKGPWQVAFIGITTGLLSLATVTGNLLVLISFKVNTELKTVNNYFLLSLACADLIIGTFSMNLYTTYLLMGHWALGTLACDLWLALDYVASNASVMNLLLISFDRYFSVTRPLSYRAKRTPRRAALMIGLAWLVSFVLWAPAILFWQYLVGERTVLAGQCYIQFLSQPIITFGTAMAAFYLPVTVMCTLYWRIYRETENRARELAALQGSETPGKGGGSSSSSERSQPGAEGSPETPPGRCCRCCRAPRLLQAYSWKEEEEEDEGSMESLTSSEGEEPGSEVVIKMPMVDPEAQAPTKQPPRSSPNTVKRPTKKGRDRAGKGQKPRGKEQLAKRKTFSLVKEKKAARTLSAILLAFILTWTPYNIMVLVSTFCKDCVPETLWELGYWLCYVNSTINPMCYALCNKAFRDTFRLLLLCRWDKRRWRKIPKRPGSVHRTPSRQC
M1 ag parental = nonselective activator or artifact in parental CHO-K1 cells. Fluo-8 calcium fluorescence; scaled to maximal ATP response, vehicle zero. activation, % at 3 µM. actives 0.48% (n = 360,000). AID 602248; in the data active = activation above about 15%;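 note: untransfected CHO-K1 host cells lacking M1 receptor as counterscreen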
CHO-K1 Ca antag = counter-screen for M1 antagonists: effect in parental CHO-K1 cells. ATP-induced calcium, Fluo-8 fluorescence. inhibition, % at 3 µM. actives 0.6% (n = 360,000). AID 602250;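 active = inhibition above a per-plate cutoff, the plate's mean sample inhibition plus 3 SD, cut at about 24% in these data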;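 note: 0% = DMSO plus EC80 ATP and 100% = DMSO alone without ATP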
M1 ag = activates human CHRM1 receptor | P11229 | CHO-K1 hM1, Fluo-8 calcium fluorescence, agonist mode; 0% DMSO, 100% acetylcholine EC100 | activation, % at 3 µM | actives 0.33% (n = 360,000) | AID 588814;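 active = activation above the run's mean compound activation plus 3 SD, cut at about 16% in these data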;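 note: peak over basal fluorescence ratio within a 140 s kinetic read after compound addition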
M1 PAM = positive allosteric modulators of human M1 muscarinic receptor; P11229; activation, % at 3 µM; CHO-K1 hM1, Fluo-8 calcium fluorescence, ACh EC20; 0% = ACh EC20, 100% = maximal ACh; AID 588819; actives 0.088% (n = 360,000); in the data active = activation above about 19%, passing the limit was not always enough
M1 PAM parental = nonselective activator or artifact in parental CHO-K1 calcium assay | ATP EC20, Fluo-8 calcium fluorescence; 0% at ATP EC20, 100% at ATP max | activation, % at 3 µM | actives 0.02% (n = 360,000) | AID 602247;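 active = activation above the run cutoff, the mean activation of all test compounds plus 3 SD, cut at about 40% in these data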;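 note: peak over basal fluorescence ratio in a 140 s read after ATP addition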
* marks the source's active call; other numbers are inactive results. This is a sample that favours compounds with a hit; in the whole collection about 2.4% have one here.

SMILES | M1 antag | M1 ag parental | CHO-K1 Ca antag | M1 ag | M1 PAM | M1 PAM parental
CC1CCC(NC(=O)COc2ccc(C(=O)c3ccccc3)cc2)CC1 (configuration not stated) | -17 | 2 | 4 | -2 | 10 | -1
Cc1ccc(NC(=S)NC2CCSc3ccccc32)cc1C (configuration not stated) | 79* | 1 | 14 | -5 | -22 | -9
COc1ccc(CNC(=O)N2CCN(S(=O)(=O)c3ccccc3F)CC2)cc1 | -1 | 2 | -2 | -4 | 3 | 8
CCN(Cc1ccccc1)c1ccc(/C=C(\C#N)c2ccccn2)cc1 | -14 | 1 | -10 | -5 | 7 | 16
Cc1cc(C)c(C(=O)CSc2n[nH]c(-c3ccncc3)n2)c(C)c1 | 7 | 18* | 8 | -3 | -6 | 1
OCCC1CN(CC(c2ccccc2)c2ccccc2)CCN1C1CCCC1 (configuration not stated) | 27* | 0 | 8 | -14 | -32 | 3
O=CNCCCc1nc2ccccc2n1Cc1ccccc1 | -6 | 0 | 36* | -2 | 14 | -7
COc1cccc(N(C(=O)c2sc(C)nc2C)C(C(=O)NCC2CCCO2)c2ccccc2)c1 (configuration not stated) | -17 | 5 | 27* | -1 | 11 | -5
Cc1c(CCOC(=O)c2ccccc2)sc[n+]1Cc1ccccc1 | 98* | -1 | 26* | -9 | -22 | -15
Clc1ccccc1OCc1nnc(-c2ccccc2Br)o1 | -23 | 0 | 9 | -4 | 1 | -4
CC(=O)Oc1ccc(-c2cccc(C(=O)NCC(=O)O)c2)cc1 | 0 | 1 | -5 | -4 | 6 | 13
Cc1ccc(S(=O)(=O)NC2=NCN(Cc3ccccc3)CN2)cc1 | -11 | 0 | -2 | -2 | 5 | 9
Fc1cccc(CNc2ncnc3cc(Cl)ccc23)c1F | 23 | 15* | 23 | -4 | -15 | 4
COc1ccc(NC(=O)C2CCCN2S(=O)(=O)c2cccc3cccnc23)cc1OC (configuration not stated) | -14 | 0 | 3 | -2 | 4 | 8
CC(C)C(=O)Nc1cccc(NC(=O)c2ccc(Cl)cc2Cl)c1 | -7 | 0 | -6 | -10 | 10 | 27
COc1ccc(CN(C)C(=O)c2cc(-c3ccc(OC)c(OC)c3)nc3ccccc23)c(OC)c1 | 29* | 5 | 6 | -2 | -8 | 3
C#Cc1ccc(CN2CCC(C(=O)Nc3ccc(Oc4ccccc4)nc3)CC2)cc1 | 5 | 9 | -6 | 0 | -2 | 15
CC1(Cc2ccc(Cl)s2)C(=O)Nc2c(Cl)ccc(Cl)c21 (configuration not stated) | 32* | 0 | 2 | -6 | -20 | -17
COc1ccc(C(CNC(=O)c2ccc(Cl)c(S(=O)(=O)N3CCCC3)c2)N2CCCC2)cc1 (configuration not stated) | -5 | 0 | -12 | -8 | 4 | 7
NC(=O)c1c(NC(=O)CN2CCOCC2)sc2c1CCC2 | -50 | 1 | 1 | 18* | 25* | -5
Oc1ccccc1N=N/C(=N/Nc1ccccc1O)c1ccccc1 | 2 | 0 | -13 | -5 | -1 | 17
C=C(C)C1CC=C(CN2CCC(O)CC2)CC1 (configuration not stated) | 15 | 0 | 4 | -5 | 18 | -1
O=C(CCc1nc(-c2ccccc2F)no1)Nc1ccc(Oc2ccccc2)cc1 | 16 | 8 | 24* | 0 | -11 | -3
CN1C(=O)C(CC(=O)N2CCN(C(c3ccccc3)c3ccccc3)CC2)N(C)C1=O (configuration not stated) | 27 | 0 | -2 | -3 | -11 | 6
Cc1cc(NC(=O)CSCC(=O)NCc2cccc(C(F)(F)F)c2)no1 | -12 | 1 | -13 | -1 | 2 | 24
SMILES | M1 antag | M1 ag parental | CHO-K1 Ca antag | M1 ag | M1 PAM | M1 PAM parental
O=C(COC(=O)CNC(=O)c1ccco1)NCCN1C(=O)CSC1=O | 2 | 0 | 31* | -2 | 5 | -6
COc1cccc(C2c3[nH]c4ccccc4c3C[C@H]3C(=O)N(C4CC4)CC(=O)N23)c1 (some centres not stated) | -21 | 2 | -10 | -3 | 13 | 9
Nc1nc(Nc2ccccc2F)nc(N2CCOCC2)c1[N+](=O)[O-] | -7 | 18* | 5 | -4 | 9 | 9
CCN(CC)CCCNc1ncnc2scc(-c3ccc(F)cc3)c12 | 34* | 0 | -13 | -9 | -20 | 16
CS(=O)(=O)c1ccc2nc(NC(=O)Nc3cccc(Cl)c3)sc2c1 | 33* | 16* | 12 | 6 | -14 | -9
CCOc1cc(C(=O)Oc2cc(C)[nH]c(=O)c2[N+](=O)[O-])cc(OCC)c1OCC | 1 | 1 | -10 | -2 | 4 | 17
Cc1cc2c3c([nH]c2cc1S(=O)(=O)NCc1ccc(CN2CCCCCC2)o1)CCCC3=O | 85* | -1 | -11 | -5 | -21 | 7
O=C(Nc1nnc(C2CC2)s1)C1CCCCC1 | -5 | 0 | -11 | -7 | 7 | 10
CCOC(=O)C1CCCN(C(=O)COc2ccc(S(=O)(=O)N3CCOCC3)cc2)C1 (configuration not stated) | 11 | 0 | 5 | 31* | -4 | -7
CC1CN(C(=O)COC(=O)/C=C/c2ccc(C(F)(F)F)cc2)CC(C)O1 (configuration not stated) | -9 | 3 | -5 | -2 | 6 | 23
CCC(=O)N1CCc2cc(S(=O)(=O)CCC(=O)Nc3cccc(F)c3)ccc21 | -25 | 0 | -5 | -3 | 3 | 10
CCOc1cccc(-c2c(C(=O)N/N=C/c3ccsc3)nnn2-c2nonc2N)c1 | -5 | 2 | -12 | 19* | 16 | 19
CC(C)(C)c1ccc(-c2nc(C#N)c(NCc3cccnc3)o2)cc1 | -9 | 0 | -13 | -1 | 12 | 20
O=C(Nc1ccc(OCC(F)(F)C(F)F)c(C(F)(F)F)c1)c1ccc(Cl)cc1 | 36* | 4 | 5 | 1 | -23 | -1
CC(C)(C)NC(=O)NC(=O)CN1CCc2ccccc21 | 25 | 6 | -8 | -5 | -7 | 8
CC(=O)N(C)c1ccc(NC(=O)Nc2ccccc2C)cc1 | -2 | 1 | -13 | -2 | -1 | 10
Cn1c(=O)c(C(=O)COc2ccc(C#N)cc2)c(N)n(Cc2ccccc2)c1=O | 9 | 34* | -6 | 28* | -6 | 2
CCN1CCN(c2ccc(NC(=O)c3cccc(OCc4ccccc4)c3)cc2)CC1 | 81* | 1 | -1 | -4 | -21 | 17
COCCN1C(=O)CCC1(C)C(=O)Nc1ccc2ccccc2c1 (configuration not stated) | -5 | 1 | 19 | -4 | 4 | -1
CCC(C)c1ccccc1NC(=O)Cc1coc2cc3c(cc12)CCC3 (configuration not stated) | 0 | 0 | 0 | -7 | -3 | 10
